Where “and” joins values, the source holds several entries; their conditions need not be identical. Equal values may be shown once. Results filed as inconclusive are left out. More than one record can exist for a structure, and the calls need not agree. Calls of active or inactive are those of the source. The calls were made as follows, unless noted: active = hit-call score of the fitted dose curve at least 0.9, where 1 is the maximum; inactive = score below 0.9.
How the values were obtained:
[1] = read-out: Monokine induced gamma interferon (MIG), CXCL9 (gene 4283); test: BSK_3C_MIG: BioMAP Diversity Plus: 3C Assay for Monokine induced gamma interferon (MIG) Biomarker Activity (AID 2283021); details: primary human endothelial cells (HUVEC); actives raise or lower the signal;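 as to AC50: MIG protein level measured by immunoassay in the treated endothelial cultures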
In short: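 Endothelial primary cells (human umbilical vein) are dosed with test chemical in the 3C system. MIG levels are measured by ELISA at 24 h and fitted in both directions relative to DMSO.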

[2] = molecular target: human Vitamin D Receptor (VDR), VDR (gene 7421) (UniProt P11473); test: ATG_VDR_TRANS: Attagene TRANS-FACTORIAL HepG2 Assay for human Vitamin D Receptor (VDR) (AID 2283022; active = hit-call score of the fitted dose curve at least 0.9, where 1 is the maximum)
human Vitamin D Receptor (VDR), VDR (gene 7421), sequence (P11473 whole entry, looked up, the tested form may be a part): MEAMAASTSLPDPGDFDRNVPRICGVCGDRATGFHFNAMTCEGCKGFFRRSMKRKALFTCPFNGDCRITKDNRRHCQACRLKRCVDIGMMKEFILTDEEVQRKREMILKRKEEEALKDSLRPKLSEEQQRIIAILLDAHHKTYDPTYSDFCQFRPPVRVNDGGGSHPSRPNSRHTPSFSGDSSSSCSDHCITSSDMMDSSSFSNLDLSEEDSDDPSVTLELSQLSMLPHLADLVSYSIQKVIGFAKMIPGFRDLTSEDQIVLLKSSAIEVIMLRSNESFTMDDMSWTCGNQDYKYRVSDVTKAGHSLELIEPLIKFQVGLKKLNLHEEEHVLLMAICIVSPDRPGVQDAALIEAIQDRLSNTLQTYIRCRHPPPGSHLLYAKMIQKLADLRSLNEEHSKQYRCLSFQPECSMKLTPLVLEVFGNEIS
In short: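 RT-PCR/capillary electrophoresis read-out of reporter mRNA induction in transiently transfected HepG2; 24 h dosing; chimeric NR-Gal4 (TRANS format); gain-of-signal fit against DMSO baseline.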

[3] = read-out: Matrix Metallopeptidase 1 (MMP1), MMP1 (gene 4312); test: BSK_BE3C_MMP1: BioMAP Diversity Plus: BE3C Assay for Matrix Metallopeptidase 1 (MMP1) Biomarker Activity (AID 2283024); details: primary human bronchial epithelial cells; actives raise or lower the signal
In short: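 MMP1 signal, measured by ELISA after a 24 h chemical exposure of human primary bronchial epithelial cells, is analysed with bidirectional fitting using DMSO as negative control.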

[4] = read-out: Pselectin, SELP (gene 6403); test: BSK_4H_Pselectin: BioMAP Diversity Plus: 4H Assay for Pselectin Biomarker Activity (AID 2283026); details: primary human endothelial cells (HUVEC); actives raise or lower the signal
In short: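 Endothelial primary cells (human umbilical vein) are dosed, incubated 24 h, and assayed for surface P-selectin by ELISA; responses in either direction are fitted relative to the DMSO negative control.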

[5] = BSK_4H_SRB: Viability Assessment in the BioMAP Diversity Plus: 4H Assay (AID 2283027); details: primary human endothelial cells (HUVEC);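 also: cells exposed to compound for 24 h before staining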;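 as to AC50: curves fitted both ways versus DMSO so AC50 may be loss or gain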
In short: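 HUVEC, 24 h post-dose; 10% TCA fix, 0.1% SRB stain, A560 nm. Total protein = overt cytotoxicity, parallel to biomarker read. Bidirectional fit vs DMSO baseline.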

[6] = BSK_BE3C_SRB: Viability Assessment in the BioMAP Diversity Plus: BE3C Assay (AID 2283028); details: primary human bronchial epithelial cells;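 as to AC50: fitted both ways so AC50 may mark signal gain or loss versus DMSO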
In short: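 Primary human bronchial epithelium; chemical dosing, 24 h; 10% TCA fix, 0.1% SRB stain, A560; bidirectional fit vs DMSO baseline.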

[7] = read-out: Thrombomodulin, THBD (gene 7056); test: BSK_3C_Thrombomodulin: BioMAP Diversity Plus: 3C Assay for Thrombomodulin Biomarker Activity (AID 2283029); details: primary human endothelial cells (HUVEC); actives raise or lower the signal
In short: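 Endothelial cells from umbilical vein are dosed with test chemical and incubated 24 h. Thrombomodulin is then quantified by ELISA, with DMSO serving as negative control and activity baseline.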

[8] = read-out: Urokinase-type plasminogen activator receptor (uPAR), PLAUR (gene 5329); test: BSK_4H_uPAR: BioMAP Diversity Plus: 4H Assay for Urokinase-type plasminogen activator receptor (uPAR) Biomarker Activity (AID 2283030); details: primary human endothelial cells (HUVEC); actives raise or lower the signal
In short: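 HUVEC, 24 h post-dose; uPAR by ELISA; bidirectional fit vs DMSO baseline.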

[9] = read-out: Vascular endothelial growth factor receptor 2 (Homo sapiens) (UniProt P35968); test: BSK_4H_VEGFRII: BioMAP Diversity Plus: 4H Assay for Vascular endothelial growth factor receptor 2 (VEGFR2) Biomarker Activity (AID 2283031); details: primary human endothelial cells (HUVEC); actives raise or lower the signal;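 as to AC50: cell-surface VEGFR2 protein level quantified by ELISA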
In short: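 HUVEC (human primary), 4H system; 24 h post-dose; VEGFRII by ELISA; bidirectional curve fit vs DMSO baseline; gain or loss of signal scored.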

[10] = read-out: Human Leukocyte Antigen - DR isotype (HLADR), HLA-DRA (gene 3122); test: BSK_BE3C_HLADR: BioMAP Diversity Plus: BE3C Assay for Human Leukocyte Antigen - DR isotype (HLADR) Biomarker Activity (AID 2283032); details: primary human bronchial epithelial cells; actives raise or lower the signal
In short: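 Chemicals are dosed onto BE3C bronchial epithelial cultures of human origin and left 24 h. HLA-DR is then measured by ELISA, and the endpoint is fitted in both directions using DMSO as the activity baseline.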

[11] = read-out: Vascular cell adhesion molecule 1 (VCAM1), VCAM1 (gene 7412); test: BSK_4H_VCAM1: BioMAP Diversity Plus: 4H Assay for Vascular cell adhesion molecule 1 (VCAM1) Biomarker Activity (AID 2283033); details: primary human endothelial cells (HUVEC); actives raise or lower the signal
In short: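 Chemicals are added to primary human umbilical vein endothelial cells. After 24 h, VCAM-1 levels are measured by ELISA. Values come from bidirectional fitting referenced to DMSO.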

[12] = read-out: Interferon-gamma inducible Protein 10 (IP10), CXCL10 (gene 3627); test: BSK_BE3C_IP10: BioMAP Diversity Plus: BE3C Assay for Interferon-gamma inducible Protein 10 (IP10) Biomarker Activity (AID 2283034); details: primary human bronchial epithelial cells; actives raise or lower the signal
In short: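 IP-10 quantified by ELISA serves as the endpoint. Cells: primary human bronchial epithelium, read 24 h after compound addition. Activity is derived by bidirectional fitting with DMSO as negative control.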

[13] = read-out: Monokine induced gamma interferon (MIG), CXCL9 (gene 4283); test: BSK_BE3C_MIG: BioMAP Diversity Plus: BE3C Assay for Monokine induced gamma interferon (MIG) Biomarker Activity (AID 2283035); details: primary human bronchial epithelial cells; actives raise or lower the signal
In short: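 Dose cells (human primary bronchial epithelial), incubate 24 h, quantify MIG by ELISA, then fit concentration–response in both directions relative to DMSO control.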

[14] = read-out: Transforming growth factor beta 1 (TGFb1), TGFB1 (gene 7040); test: BSK_BE3C_TGFb1: BioMAP Diversity Plus: BE3C Assay for Transforming growth factor beta 1 (TGFb1) Biomarker Activity (AID 2283036); details: primary human bronchial epithelial cells; actives raise or lower the signal
In short: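 Bronchial epithelial primary cells are treated with test chemical, then TGF-b1 is quantified by ELISA after 24 hours. Values derive from bidirectional fitting against DMSO, with cytotoxicity checked by SRB staining in parallel cultures.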

[15] = read-out: Urokinase-type plasminogen activator receptor (uPAR), PLAUR (gene 5329); test: BSK_BE3C_uPAR: BioMAP Diversity Plus: BE3C Assay for Urokinase-type plasminogen activator receptor (uPAR) Biomarker Activity (AID 2283039); details: primary human bronchial epithelial cells; actives raise or lower the signal
In short: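 Steps: dose human primary bronchial epithelial cells, incubate 24 h, measure uPAR by ELISA, then fit gain- or loss-of-signal response bidirectionally relative to DMSO.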

[16] = read-out: Interleukin-6 (IL6), IL6 (gene 3569); test: BSK_CASM3C_IL6: BioMAP Diversity Plus: CASM3C Assay for Interleukin-6 (IL6) Biomarker Activity for (AID 2283040); details: primary human coronary artery smooth muscle cells; actives raise or lower the signal
[17] = read-out: Tissue plasminogen activator (tPA), PLAT (gene 5327); test: BSK_BE3C_tPA: BioMAP Diversity Plus: BE3C Assay for Tissue plasminogen activator (tPA) Biomarker Activity (AID 2283041); details: primary human bronchial epithelial cells; actives raise or lower the signal
In short: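 Gain- or loss-of-signal in tPA, measured by ELISA, derived by bidirectional fitting against DMSO. Cells: human primary bronchial epithelial; read at 24 h after chemical dosing.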

[18] = read-out: Interleukin-8 (IL8), CXCL8 (gene 3576); test: BSK_CASM3C_IL8: BioMAP Diversity Plus: CASM3C Assay for Interleukin-8 (IL8) Biomarker Activity (AID 2283042); details: primary human coronary artery smooth muscle cells; actives raise or lower the signal;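 also: IL-8 protein level quantified by ELISA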
[19] = read-out: Human Leukocyte Antigen - DR isotype (HLADR), HLA-DRA (gene 3122); test: BSK_CASM3C_HLADR: BioMAP Diversity Plus: CASM3C Assay for Human Leukocyte Antigen - DR isotype (HLADR) Biomarker Activity (AID 2283043); details: primary human coronary artery smooth muscle cells; actives raise or lower the signal;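 also: cell-surface HLA-DR protein level quantified by ELISA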
[20] = BSK_3C_Vis: BioMAP Diversity Plus: 3C Assay for Morphology Visualization (AID 2283025); details: primary human endothelial cells (HUVEC);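 also: fitted both ways so gain or loss versus DMSO counts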
In short: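 Morphology read by light microscopy serves as a background control for the multiplexed 3C assay in human umbilical vein endothelial cells, taken 24 h after dosing, with DMSO as the negative control and bidirectional curve fitting.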

Measured: AC50

CC(C)(c1cc(Br)c(OCCO)c(Br)c1)c1cc(Br)c(OCCO)c(Br)c1
active: [1] 27.6 µM | [3] 911 nM | [4] 8.19 µM | [5] 16.2 µM | [7] 28.6 µM | [8] 11.7 µM | [9] 9.45 µM | [11] 11.4 µM | [12] 4.54 µM
not listed: [20]
inactive: all other assays above

CCCCC/C=C\C/C=C\CCCCCCCC(=O)OC
active: [1] 31.4 µM | [20] 37.5 µM | [4] 20 µM | [5] 20 µM | [10] 18.8 µM | [11] 36.2 µM | [12] 24.9 µM | [13] 38.5 µM | [16] 20 µM | [19] 20 µM
inactive: [3] | [6] | [7] | [8] | [9] | [14] | [15] | [17] | [18]

O=Nc1ccc(O)cc1
not listed: [2]
inactive: all other assays above

c1ccc2c(c1)ccc1cc3c(ccc4ccccc43)cc12
inactive: [1] | [20] | [4] | [5] | [6] | [7] | [8] | [9] | [10] | [11] | [12] | [13] | [14] | [15] | [16] | [17] | [18] | [19]
active: [3] 15 nM | [20] 35.7 µM | [8] 0.267 µM

O=C1CCCN1CCO
not listed: [14] | [20]
inactive: all other assays above

CCOC(=O)c1ccccc1C(=C1C=C(Br)C(=O)C(Br)=C1)c1cc(Br)c(O)c(Br)c1
active: [1] 23.6 µM and 21.7 µM | [4] 21.9 µM and 19.8 µM | [5] 19.1 µM and 20.3 µM | [6] 12.5 µM | [7] 18.5 µM and 19.2 µM | [8] 15.6 µM and 15.8 µM | [10] 4.71 µM and 4.54 µM | [11] 20.6 µM and 20.1 µM | [12] 3.73 µM and 3.06 µM | [13] 5.86 µM and 5.17 µM | [15] 7.89 µM and 4.27 µM | [17] 2.55 µM and 2.71 µM
inactive: [3] | [6] | [9] | [16] | [18] | [19]

CN1C(=O)N(C)C(O)C1O (configuration not stated)
not listed: [2] | [14] | [20]
inactive: all other assays above

CCCCCCCCCCCCCCCC[N+](C)(C)CC
active: [1] 4.05 µM | [3] 3200 nM | [20] 0.533 µM | [4] 6.2 µM | [5] 1.57 µM | [6] 5.12 µM | [7] 2.35 µM | [10] 2.28 µM | [11] 1.9 µM | [12] 2.19 µM | [13] 9.57 µM | [14] 0.599 µM | [15] 2.08 µM | [16] 4.5 µM | [17] 797 nM | [18] 5.98 µM | [19] 2.97 µM
inactive: [2] | [8]

COc1ccc2nc(N)sc2c1
not listed: [2]
inactive: all other assays above

Nc1ccc(N)c(Cl)c1
inactive: [1] | [2] | [6] | [7] | [8] | [9] | [10] | [12] | [13] | [16] | [17] | [18] | [19]
active: [3] 150 nM and 1.5 µM | [4] 6.21 µM and 3.97 µM | [5] 27.4 µM and 30.5 µM | [9] 10.2 µM | [11] 20 µM and 19.6 µM | [15] 11.1 µM and 4.19 µM

CC(C)C(=O)C(C)C
not listed: [2]
inactive: all other assays above

CCCCCCCCc1ccc(Nc2ccc(CCCCCCCC)cc2)cc1
inactive: all assays above

C=CCOc1c(Br)cc(Br)cc1Br
active: [3] 3970 nM | [20] 14.1 µM | [4] 20 µM | [6] 31.4 µM | [7] 3.97 µM | [8] 31 µM | [10] 29 µM | [11] 31.5 µM | [12] 30.9 µM | [14] 6.57 µM | [15] 25.2 µM | [16] 27.5 µM | [17] 8880 nM | [18] 27.1 µM | [19] 26.8 µM
inactive: [1] | [2] | [5] | [9] | [13]

Source: PubChem BioAssay (EPA / NIEHS)
